Assay results reported in PubChem BioAssay (Tox21).
Values joined by “and” are separate entries in the source; they are usually repeats but may differ in a detail not shown here. Identical values can stand only once. Inconclusive results are not listed. A call without a number means that no potency is given here. A structure can be active in one record and inactive in another. Active and inactive are the calls of the source. Unless noted, calls follow the shape of the dose curve; as a rule, active = well fitted curve in the direction sought with a large enough effect in the repeat runs; inconclusive = weak or mixed curves; inactive = no such curve, though single readings can be large; an effect the other way counts as inactive or inconclusive.

Legend:
[1] = target: Retinoic acid receptor RXR-alpha (Homo sapiens) (UniProt P19793); assay: qHTS assay to identify small molecule agonists of the RXR signaling pathway (AID 1159527; calls by dose curve; also: nearly all actives have a fitted effect of over 35% in size; also: potency is read from the fitted curve at half-maximal effect)
Sequence of Retinoic acid receptor RXR-alpha (Homo sapiens) (P19793 whole entry, looked up): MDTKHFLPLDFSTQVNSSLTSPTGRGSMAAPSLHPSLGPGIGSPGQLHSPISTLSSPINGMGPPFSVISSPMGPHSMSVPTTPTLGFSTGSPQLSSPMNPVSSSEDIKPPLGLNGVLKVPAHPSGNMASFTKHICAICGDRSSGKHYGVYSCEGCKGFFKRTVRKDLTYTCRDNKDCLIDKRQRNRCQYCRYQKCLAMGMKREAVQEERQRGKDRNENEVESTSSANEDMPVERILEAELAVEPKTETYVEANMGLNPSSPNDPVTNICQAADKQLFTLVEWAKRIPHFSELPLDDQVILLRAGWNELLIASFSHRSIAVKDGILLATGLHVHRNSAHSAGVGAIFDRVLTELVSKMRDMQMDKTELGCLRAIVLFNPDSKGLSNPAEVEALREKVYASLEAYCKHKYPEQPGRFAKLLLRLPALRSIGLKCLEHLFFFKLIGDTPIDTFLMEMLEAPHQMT
Procedure, shortened: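 Agonist mode; 9-cis retinoic acid positive control. HEK 293T UAS-bla reporter cells, 2% charcoal-stripped FBS, 16 hr compound exposure at 37 C/5% CO2. LiveBLAzer B/G FRET substrate 2 hr RT; ex 405, em 460/530 nm.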

[2] = qHTS assay to identify small molecule agonists of the RXR signaling pathway - cell viability counter screen (AID 1159529); also: nearly all actives have a fitted effect of over 50% in size; also: potency is read from the fitted curve at half-maximal effect
Procedure, shortened: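 Luminescence from CellTiter-Glo (30 min, RT) measured viability in the same wells as the beta-lactamase reporter readout. Cells: GeneBLAzer RXR-alpha HEK 293T, 2% charcoal-stripped FBS. Compound exposure 16 hr, 37 C.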

[3] = qHTS assay to identify small molecule antagonists of the retinoid acid receptor (RAR) signaling pathway - cell viability counter screen (AID 1159551); also: nearly all actives have a fitted effect of over 35% in size
Procedure, shortened: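 Cytotoxicity counter screen: ATP content quantified by CellTiter-Glo luminescence in C3RL4 cells treated 6 hr at 37 C with compound and retinol (1 uM final). Cells plated at 1,000/well and cultured overnight before dosing.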

[4] = qHTS assay to identify small molecule antagonists of the retinoic acid receptor (RAR) signaling pathway (AID 1159552; also: nearly all actives have a fitted effect of over 50% in size)
Procedure, shortened: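 Luminescence from a RARE luciferase reporter in C3RL4 cells served as read-out. Cells received compounds together with 1 uM final retinol and incubated 6 hr at 37 C before detection reagent was added for 30 min at room temperature.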

[5] = qHTS assay to identify small molecule agonists of the retinoic acid receptor (RAR) signaling pathway (AID 1159553)
Procedure, shortened: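 Luminescence was measured 30 min after luciferase reagent addition at room temperature. Before that, C3RL4 reporter cells (1,000 per well, plated overnight) were treated with compound for 6 hr at 37 C and 5% CO2.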

[6] = qHTS assay to identify small molecule antagonists of the estrogen related receptor (ERR) signaling pathway - cell viability counter screen (AID 1224818);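 also: series mostly up to about 46 µM; viability measured after 17.5 h of compound exposure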
Procedure, shortened: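 Cytotoxicity counter screen: fluorescence from CellTiter-Fluor, added after 17.5 h compound exposure at 37 C and read 30 min later. ERR cell line seeded at 2,000 cells/well, preincubated 6 h before dosing.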

[7] = qHTS assay to identify small molecule antagonists of the estrogen related receptor signaling pathway with the pleiotropic PPARgamma coactivator (PGC) cell viability counter screen (AID 1224822; also: series mostly up to about 46 µM)
Procedure, shortened: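 Viability counter-screen read by fluorescence intensity after 30 min with CellTiter-Fluor at 37 C; PGC/ERR reporter cells were exposed to compounds for 17.5 h at 37 C following a 6 h preincubation.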

[8] = qHTS assay to identify small molecule antagonists of the estrogen related receptor (ERR) signaling pathway from Tox21 library - cell viability counter screen (AID 1224834); also: nearly all actives have a fitted effect of over 30% in size
Procedure, shortened: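 CellTiter-Fluor fluorescence, read after 30 min at 37 C, measures viability of ERR cells. Cells plated at 2,000/well and incubated 6 h before pin-tool compound addition, then exposed 17.5 hours at 37 C.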

[9] = target: Luciferin 4-monooxygenase (Photinus pyralis) (UniProt P08659); assay: qHTS assay to identify small molecule inhibitors of firefly luciferase (AID 1224835); also: series mostly up to about 120 µM; nearly all actives have a fitted effect of over 25% in size
Sequence of Luciferin 4-monooxygenase (Photinus pyralis) (P08659 whole entry, looked up): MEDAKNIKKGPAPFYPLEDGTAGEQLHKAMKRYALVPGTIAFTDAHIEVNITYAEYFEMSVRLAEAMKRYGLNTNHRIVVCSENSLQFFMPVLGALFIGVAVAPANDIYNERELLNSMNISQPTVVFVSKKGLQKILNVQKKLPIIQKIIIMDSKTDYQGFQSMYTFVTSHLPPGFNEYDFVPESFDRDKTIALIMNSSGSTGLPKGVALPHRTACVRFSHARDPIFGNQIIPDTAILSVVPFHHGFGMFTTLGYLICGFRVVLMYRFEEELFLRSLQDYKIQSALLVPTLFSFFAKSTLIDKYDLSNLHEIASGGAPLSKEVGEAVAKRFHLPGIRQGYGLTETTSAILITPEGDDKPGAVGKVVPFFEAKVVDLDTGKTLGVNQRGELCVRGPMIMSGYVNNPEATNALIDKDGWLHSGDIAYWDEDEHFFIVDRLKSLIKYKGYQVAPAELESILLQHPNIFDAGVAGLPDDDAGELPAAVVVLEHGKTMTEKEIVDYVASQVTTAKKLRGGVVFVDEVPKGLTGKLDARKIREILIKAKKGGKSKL
Procedure, shortened: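 Biochemical qHTS: compounds run as interplate titrations against purified firefly enzyme, with D-luciferin and ATP each at its KM concentration. Light output recorded by CCD imaging.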

[10] = qHTS assay to identify small molecule agonists of the constitutive androstane receptor (CAR) signaling pathway - cell viability counter screen (AID 1224836); also: series mostly up to about 92 µM; nearly all actives have a fitted effect of over 45% in size
Procedure, shortened: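 Viability read-out: CellTiter-Fluor fluorescence after 23 h compound exposure at 37 C/5% CO2 in double-stable HepG2-CYP2B6-hCAR cells, with PK11195 present at 0.75 uM final; compounds tested in 15-point titration.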

[11] = qHTS assay to identify small molecule antagonists of the constitutive androstane receptor (CAR) signaling pathway - cell viability counter screen (AID 1224837); also: series mostly up to about 92 µM; nearly all actives have a fitted effect of over 45% in size
Procedure, shortened: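 Cytotoxicity counter-screen: CellTiter-Fluor fluorescence after 23 h compound exposure (15-point qHTS) in double-stable HepG2-CYP2B6-hCAR cells, with 50 nM CITCO added.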

[12] = target: Nuclear receptor subfamily 1 group I member 3 (Homo sapiens) (UniProt Q14994); assay: qHTS assay to identify small molecule antagonists of the constitutive androstane receptor (CAR) signaling pathway (AID 1224838);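 also: HepG2 cells stably expressing hCAR with CYP2B6 luciferase reporter stimulated by CITCO; nearly all actives have a fitted effect of over 40% in size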
Sequence of Nuclear receptor subfamily 1 group I member 3 (Homo sapiens) (Q14994 whole entry, looked up): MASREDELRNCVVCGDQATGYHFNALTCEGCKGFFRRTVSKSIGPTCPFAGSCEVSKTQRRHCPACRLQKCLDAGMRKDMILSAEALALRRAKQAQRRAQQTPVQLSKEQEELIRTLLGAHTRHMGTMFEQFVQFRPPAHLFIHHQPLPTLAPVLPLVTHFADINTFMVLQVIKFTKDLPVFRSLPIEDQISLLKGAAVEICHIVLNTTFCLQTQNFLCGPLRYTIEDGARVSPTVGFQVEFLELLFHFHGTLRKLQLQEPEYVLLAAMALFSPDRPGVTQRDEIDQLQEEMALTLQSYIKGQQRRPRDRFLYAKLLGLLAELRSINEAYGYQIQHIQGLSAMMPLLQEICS
Procedure, shortened: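 Antagonism measured as luciferase signal (ONE-Glo, 30 min, room temperature) in CAR-stimulated cells: HepG2-CYP2B6-hCAR double-stable line exposed 24 hr at 37 C to compound in a 15-point series plus 50 nM CITCO.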

[13] = qHTS assay to identify small molecule antagonists of the estrogen related receptor signaling pathway with the pleiotropic PPARgamma coactivator (PGC) from Tox21 10K library - cell viability counter screen (AID 1224840; active = well fitted cell-killing curve with a large enough effect in the repeat runs, not every such curve was filed as active; also: nearly all actives have a fitted effect of over 40% in size)
Procedure, shortened: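 Counter-screen for cytotoxicity: after 17.5 h compound exposure at 37 C, CellTiter-Fluor reagent added to PGC/ERR cells for 30 min and fluorescence read. Cells were seeded at 2,000 per well 6 h before dosing.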

[14] = target: Nuclear receptor subfamily 1 group I member 3 (Homo sapiens) (UniProt Q14994); assay: qHTS assay to identify small molecule agonists of the constitutive androstane receptor (CAR) signaling pathway (AID 1224839); also: nearly all actives have a fitted effect of over 15% in size; also: potency is read from the fitted curve at half-maximal effect
Procedure, shortened: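 Luminescence read-out (ONE-Glo, 30 min, room temperature) from double-stable HepG2-CYP2B6-hCAR cells exposed 24 h to 15-point compound series in presence of 0.75 uM PK11195 final.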

[15] = qHTS assay to identify small molecule antagonists of the estrogen related receptor signaling pathway with the pleiotropic PPARgamma coactivator (PGC) from Tox21 10K library (AID 1224841; call rule not given here; also: series mostly up to about 92 µM; actives are mostly falling curves and most rising ones were filed inactive; nearly all actives have a fitted effect of over 50% in size)
Procedure, shortened: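 Luminescence (One-Glo, 30 min at room temperature) after 18 h compound treatment at 37 C of PGC/ERR reporter cells plated at 2,000 cells/well and settled 6 h beforehand.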

[16] = qHTS assay to identify small molecule agonists of the estrogen related receptor signaling pathway with the pleiotropic PPARgamma coactivator (PGC) from Tox21 10K library (AID 1224842); also: nearly all actives have a fitted effect of over 15% in size
Procedure, shortened: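 PGC/ERR reporter cell line, 2,000 cells per well, incubated 6 h at 37 C before 23 nL compound in DMSO was added. After 18 h at 37 C, One-Glo luminescence read following 30 min at room temperature.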

Structure (SMILES) | Potency [1] | Potency [2] | Potency [3] | Potency [4] | Potency [5] | outcome [6] | outcome [7] | Potency [8] | Potency [9] | Potency [10] | Potency [11] | Potency [12] | Potency [13] | Potency [14] | Potency [15] | Potency [16]
CCN(CC)CCNC(=O)c1ccc(NC(C)=O)cc1 | inactive | inactive | inactive | inactive | inactive | inactive | inactive | inactive | inactive | inactive | inactive | inactive | inactive | – | – | –
C[N+](C)(C)CCOC(N)=O | inactive | inactive | inactive | inactive | – | inactive | inactive | inactive | inactive | inactive | inactive | inactive | inactive | – | – | –
CC1(C)C(=O)N(Br)C(=O)N1Cl | inactive | inactive | inactive | inactive | inactive | – | – | inactive | inactive | inactive | inactive | inactive | inactive | inactive | inactive | –
O=C(O)C(Cc1cc(I)c(O)c(I)c1)c1ccccc1 (stereo not given) | inactive | inactive | inactive | inactive | – | – | – | – | – | – | inactive | inactive | inactive | inactive | – | –
CC(C)(C)C(=O)O | 39.1 µM (active) | inactive | inactive | inactive | inactive | – | – | inactive | inactive | inactive | inactive | inactive | inactive | inactive | inactive | –
CC(C)OCC1CO1 (stereo not given) | inactive | inactive | inactive | inactive | – | – | – | inactive | inactive | inactive | inactive | inactive | inactive | inactive | inactive | inactive
Cc1oncc1C(=O)Nc1ccc(C(F)(F)F)cc1 | inactive | 43.6 µM (active) and inactive | inactive | inactive | – | inactive | inactive | inactive | – | inactive | inactive | inactive | inactive | 770 nM (active) and 1.06 µM (active) | – | –
COC(=O)c1cc(S(N)(=O)=O)ccc1OC | inactive | inactive | inactive | inactive | inactive | – | – | inactive | inactive | inactive | inactive | inactive | inactive | – | inactive | inactive
CO[C@H]1O[C@H](CO)[C@@H](O)[C@H](O)[C@H]1O | inactive | inactive | inactive | inactive | inactive | – | – | inactive | inactive | inactive | inactive | inactive | inactive | – | inactive | inactive
